Here are results for 8 compounds from PubChem BioAssay (NCI).

This test is described as follows: NCI Yeast Anticancer Drug Screen. Data for the mlh1 strain (AID 171).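 Also: 0% = growth of vehicle-treated control cultures of the same strain.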 Conditions: S. cerevisiae mlh1 strain growth inhibition, hits give high values. The method, then: Growth inhibition of yeast strains with defined genetic alterations is measured as a screen for potential anti-cancer activity. Selected strains with alterations in DNA damage repair or cell cycle control were exposed to compounds and growth inhibition was measured relative to vehicle treated controls. The strain used in this assay is mlh1

About 79,000 compounds went through this panel and 15% of them were active in at least one assay; those are over-represented in the sample as a whole. A number with no mark means an inactive call. Active and inactive are the calls of the source. Rule as the data show it: active = growth inhibition above about 70%; inactive = the rest.

Take `CCN1CCC(O)(c2ccc(Oc3ccc(Cl)cc3)cc2)C(C(=O)c2ccc(Oc3ccc(Cl)cc3)cc2)C1` (stereo not given): the growth inhibition (at 1.2 µM) was -1%; the growth inhibition (at 3.7 µM) was -4%; the growth inhibition (at 11.0 µM) is -8%; the growth inhibition (at 33.0 µM) is -4%; the growth inhibition (at 100.0 µM) is 0%.
For the compound `CC1=CC(=O)C=CC1=Nc1cc(Cl)c(O)c(Cl)c1`, the growth inhibition is, setting by setting: (at 1.2 µM) -51%; (at 3.7 µM) -24%; (at 11.0 µM) -21%; (at 33.0 µM) 10%; (at 100.0 µM) 91% (active).
With `O=C1Nc2ccc(Br)cc2C1=Nc1cccnc1`, the growth inhibition is -25% (at 1.2 µM); -15% (at 3.7 µM); -42% (at 11.0 µM); -39% (at 33.0 µM); -31% (at 100.0 µM).
Turning to `CCCCCCC=C(C(=O)OCC)C(=O)OCC`, the growth inhibition (at 1.2 µM) is -2%; the growth inhibition (at 3.7 µM) was -2%; the growth inhibition (at 11.0 µM) is -7%; the growth inhibition (at 33.0 µM) was 1%; the growth inhibition (at 100.0 µM) was 19%.
Take `COc1ccc(C(C)c2cc3c(cc2OC(C)O)OCO3)cc1` (stereo not given): the growth inhibition reads like this: (at 1.2 µM) -2%; (at 3.7 µM) -3%; (at 11.0 µM) -1%; (at 33.0 µM) 1%; (at 100.0 µM) 92% (active).
The corresponding values for `O=C(/C(=C/c1ccc(O)cc1)c1ccccc1)c1ccccc1` are 6%, 24%, 68%, 98% (active) and 88% (active).
The matching figures for `O=C(CN(c1ccccc1)c1ccccc1)n1nnc2ccccc21`: 9%, 6%, 13%, 36% and 86% (active).
The matching figures for `CCCNCC(=O)O[C@]1(CC)C(=O)OCc2c1cc1n(c2=O)Cc2cc3ccccc3nc2-1`: 24%, 7%, 16%, 61% and 83% (active).
